Some test systems named below: T-47D breast; BT-549 breast; MDA-MB-435 melanoma; SW-620 colon; MCF7 breast; HCT-116 colon; HCC-2998 colon; KM12 colon.
What all share (assay): NCI-60 one-dose screen, 48 h (100 = growth as untreated, 0 = no growth, -100 = all killed)
What all share (conditions): 10 µM unless noted

Data on 14 compounds can be found in PubChem BioAssay (NCI).

About 83,000 compounds went through this panel and 20% of them were active in at least one assay; those are over-represented in the sample as a whole.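 The test compound was applied at a single concentration to cells in 96-well plates for 48 hours, and percent growth was recorded.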 Unmarked numbers belong to inactive results. Activity calls are given as the source filed them. How the source made its calls: active means growth percent below 10; inactive means the rest.

Regarding `Cc1cccc2c(=O)c3c(sc12)c(NCc1ccccc1)nc1ccccc13`, the growth in the test on T-47D breast is 48.4%; with BT-549 breast it was 101%; in the test on MDA-MB-435 melanoma, 109%; in the test on SW-620 colon, 95.5%; in the test with MCF7 breast, 27.2%; in the test on HCT-116 colon, 77%. Moreover, the growth was 90.3% in the test on HCC-2998 colon and 84.5% in the test on KM12 colon.
In the case of `COc1ccc(OC)c(/C=C/C(=O)N/N=C/c2ccccc2)c1`, the growth was 39.7% with T-47D breast; 60.8% with BT-549 breast; -7.51% (active) in the test on MDA-MB-435 melanoma; 28.7% in the test with SW-620 colon; 17.3% in the test on MCF7 breast; 14.2% in the test on HCT-116 colon. Moreover, the growth with HCC-2998 colon was 66.4%; with KM12 colon it was 31%.
With `O=C1CN(CCN2CC(=O)N(Cc3ccccc3)C(=O)C2)CC(=O)N1Cc1ccccc1`, the growth with T-47D breast is 99%; in the test on BT-549 breast it was 104%; in the test with MDA-MB-435 melanoma it was 106%; in the test with SW-620 colon it was 96.8%; with MCF7 breast it was 94.7%; in the test on HCT-116 colon it was 98.6%. Also, the figures for the growth in the test on HCC-2998 colon and with KM12 colon were 121% and 103%, respectively.
Take `O=c1c2cc(F)ccc2sc2c(NCCO)nc3ccccc3c12`: the growth in the test with T-47D breast was 93.1%; in the test on BT-549 breast it was 114%; with MDA-MB-435 melanoma, 110%; with SW-620 colon, 103%; in the test with MCF7 breast, 39.4%; in the test with HCT-116 colon, 105%. The results for the growth in the test on HCC-2998 colon and with KM12 colon were 116% and 105%, respectively.
With `O=C(S)CNC(=O)c1ccccc1`, the growth was 102% in the test with T-47D breast; 86.2% in the test with BT-549 breast; 104% in the test with MDA-MB-435 melanoma; 97.6% in the test with SW-620 colon; 98.7% with MCF7 breast; 87.6% with HCT-116 colon. The growth in the test on HCC-2998 colon was 101%; with KM12 colon, 105%.
On to `CCCCCCCCCCCCCCCCCCOc1ccccc1CC(=O)OCC[N+](CC)(CC)CC`, for which the growth was 23.5% in the test on T-47D breast; 76.3% with BT-549 breast; 11% with MDA-MB-435 melanoma; 21.6% with SW-620 colon; 12.9% in the test with MCF7 breast; 19.8% in the test with HCT-116 colon. Also, the growth in the test on HCC-2998 colon was 22.5%; with KM12 colon, 51.3%.
`C=C(C)[C@@H]1CC[C@]2(N=C=O)CC[C@]3(C)[C@H](CC[C@@H]4[C@@]5(C)Cc6c([nH]c7ccccc67)C(C)(C)[C@@H]5CC[C@]43C)[C@@H]12`: the growth in the test on T-47D breast was 62.4%; in the test with BT-549 breast it was 84.3%; in the test on MDA-MB-435 melanoma it was 86.4%; in the test with SW-620 colon, 78%; with MCF7 breast it was 39.5%; in the test with HCT-116 colon it was 11.6%. Further, the growth was 98.4% in the test on HCC-2998 colon and 70.5% in the test with KM12 colon.
Take `Cc1ccc(C(=O)N/N=C/c2cccc([N+](=O)[O-])c2)cn1`: the growth with T-47D breast was 93.1%; with BT-549 breast, 122%; in the test with MDA-MB-435 melanoma, 100%; in the test with SW-620 colon it was 103%; with MCF7 breast, 101%; with HCT-116 colon it was 105%. The growth in the test on HCC-2998 colon and in the test on KM12 colon was 107% each time.
For `O=C1COCCN1c1ccc(NCc2cn(C(=O)c3ccc(Cl)cc3)c3ccccc23)cc1`, the growth in the test with T-47D breast was -12.7% (active); with BT-549 breast, 41.9%; with MDA-MB-435 melanoma, 92.6%; with SW-620 colon it was 40.4%; in the test on MCF7 breast it was 10.1%; in the test with HCT-116 colon it was 7.09% (active). The growth in the test with HCC-2998 colon is 91%; in the test on KM12 colon, 97.1%.
Turning to `COc1cc(C2CC(c3cccc(Br)c3)=NN2C(C)=O)cc(OC)c1OC` (configuration not stated), the growth is 69.7% with T-47D breast; -8.75% (active) in the test with BT-549 breast; -51.2% (active) in the test on MDA-MB-435 melanoma; 24.8% in the test on SW-620 colon; 22.8% in the test with MCF7 breast; 17.2% in the test on HCT-116 colon. For the same compound, the growth in the test on HCC-2998 colon is -31% (active); in the test with KM12 colon, 16.9%.
Take `CCCCNC(=O)Oc1ccc(/C(=C(\C)c2ccc(Cl)cc2)c2ccc(OCCN(CC)CC)cc2)cc1`: the growth was 42.2% in the test on T-47D breast; 80.3% in the test with BT-549 breast; 66.4% in the test on MDA-MB-435 melanoma; 79.8% in the test on SW-620 colon; 30.1% in the test on MCF7 breast; 51% in the test with HCT-116 colon. Further, the values for the growth in the test with HCC-2998 colon and with KM12 colon were 80.6% and 68.2%, respectively.
In the case of `O=C(O)c1cn(C2CC2)c2cc(N3CCN(C(=O)Nc4nc(-c5ccccc5)cs4)CC3)c(F)cc2c1=O`, the growth with T-47D breast is 23.2%; in the test on BT-549 breast, 10.3%; in the test with MDA-MB-435 melanoma, 21%; in the test on SW-620 colon it was 29.4%; in the test with MCF7 breast, 7.78% (active); in the test on HCT-116 colon, 17.5%. Also, the growth with HCC-2998 colon was 34.4%; in the test on KM12 colon, 13.8%.
Turning to `O=C1CSC(c2c(Cl)cccc2Cl)N1c1nc(Cl)cc(=O)[nH]1` (configuration not stated), the growth was 104% in the test with T-47D breast; 228% in the test with BT-549 breast; 111% with MDA-MB-435 melanoma; 102% in the test on SW-620 colon; 107% in the test on MCF7 breast; 103% with HCT-116 colon. For the same compound, the growth in the test with HCC-2998 colon is 102%; in the test on KM12 colon it was 112%.
On to `O=C(/C=C/c1sc(Cl)nc1Cl)c1ccc(Br)cc1`, for which the growth with T-47D breast is 91.1%; in the test on BT-549 breast, 97.3%; in the test on MDA-MB-435 melanoma it was 98.4%; in the test with SW-620 colon, 47.7%; with MCF7 breast, 27.9%; in the test with HCT-116 colon it was 57.4%. Also, the growth in the test on HCC-2998 colon was 52.1%; in the test with KM12 colon, 77.2%.
